Test results from PubChem BioAssay (NCI).
This is part of a sample that, as a whole, favours compounds with a hit. Of some 83,000 tested, about 20% had one in any assay.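 Note: values are percent growth. 100 is the growth of untreated cells, values between 100 and 0 indicate rising inhibition; between -100 and 0 indicates cell death.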 Values without a mark were called inactive. Activity calls are given as the source filed them. How the source made its calls: active means growth percent below 10; inactive means the rest.

Legend:
Assay in all cases: NCI-60 one-dose screen, 48 h (100 = growth as untreated, 0 = no growth, -100 = all killed)
Conditions in all cases: 10 µM unless noted
[1] = test system: DU-145 prostate
[2] = test system: MALME-3M melanoma
[3] = test system: MDA-MB-231 breast
[4] = test system: RXF 393 renal
[5] = test system: SF-268 CNS
[6] = test system: SF-295 CNS
[7] = test system: SF-539 CNS
[8] = test system: UACC-257 melanoma
[9] = test system: M14 melanoma
[10] = test system: HCT-15 colon
[11] = test system: HT29 colon
[12] = test system: SNB-75 CNS
[13] = test system: SNB-19 CNS
[14] = test system: U251 CNS
[15] = test system: PC-3 prostate
[16] = test system: SK-MEL-5 melanoma
[17] = test system: UACC-62 melanoma
[18] = test system: LOX IMVI melanoma
[19] = test system: SK-MEL-28 melanoma
[20] = test system: K-562 leukemia

Row | Structure (SMILES) | growth [1] | growth [2] | growth [3] | growth [4] | growth [5] | growth [6] | growth [7] | growth [8] | growth [9] | growth [10] | growth [11] [%] | growth [12] | growth [13] | growth [14] | growth [15] | growth [16] | growth [17] | growth [18] | growth [19] | growth [20]
1 | C[N+]1(C)C2CC[C@@H]1CC(OC(=O)C(O)c1ccccc1)C2 (stereo partly specified) | 127% | 94.1% | 107% | 111% | 114% | 104% | 108% | 110% | 105% | 105% | 103 | 99% | 110% | 98.5% | 99.5% | 102% | 102% | 102% | 113% | –
2 | CCCCCCCCCCCCC1CCCC(C)C1 (stereo unspecified) | 109% | 93.3% | 105% | 109% | 110% | 90.1% | 118% | – | 106% | – | 101 | 64.8% | 104% | – | 88.8% | 101% | 102% | 99.7% | 88.9% | –
3 | O=C1/C(=C\c2coc3ccccc3c2=O)c2ccccc2N1c1c(Cl)cccc1Cl | 24.6% | 83.8% | 60.5% | 44.1% | 32% | -12% (active) | 49.4% | 61.2% | 43.4% | 24.7% | 47.6 | 62.7% | 62.6% | 36% | 31.8% | 20.3% | 36.6% | 37.1% | 47.3% | –
4 | O=C(Oc1cccc2ccccc12)c1ccccc1C(=O)c1ccccc1 | 99.3% | – | 85.7% | 98.3% | 79% | 98.5% | 103% | 90.4% | 93.4% | 93.2% | 59.5 | 98.1% | 101% | 79.5% | 47.6% | 96.6% | 96.6% | 72.3% | 119% | 5.05% (active)
5 | CCC(=O)Nc1cc2c(cc1Cl)-c1ccccc1C2 | 109% | – | 74.5% | 102% | 84.3% | 121% | 94.3% | 96.6% | 102% | – | 114 | 83.1% | 101% | 96.4% | 80.5% | 93.5% | 84.8% | 88.2% | 122% | 104%
6 | CN1CCN(CCCCCN=c2cc3c(=O)n(CCCCCN4CCN(C)CC4)c(=O)c4c(NCCCCCN5CCN(C)CC5)cc5c(O)n(CCCCCN6CCN(C)CC6)c(=O)c2c5c4-3)CC1 | 0.918% (active) | – | -34% (active) | 64.4% | -2.31% (active) | 36.4% | 10.4% | -11.4% (active) | 81.8% | 107% | – | -8.4% (active) | 3.84% (active) | 2.35% (active) | 12.6% | 44.3% | 21.9% | 1.9% (active) | -34.8% (active) | 8.94% (active)
7 | O=C(N/N=C/c1cccc([N+](=O)[O-])c1)c1ccc(Br)o1 | 103% | 115% | 115% | 104% | 104% | 111% | 98.4% | – | 99.8% | 127% | 105 | 98.5% | 83.5% | 110% | – | 97.3% | 102% | 112% | 133% | –
8 | COc1ccc(-c2c3c(N)nc(-c4ccncc4)nc3nc3c2c(C)nn3-c2ccccc2)cc1 | 82% | 76% | 67.6% | 69.4% | 54% | 58.7% | -40% (active) | – | 69.1% | 57.1% | 23.9 | 80.6% | 80.7% | – | 61% | 72.6% | 64.1% | 41.2% | 56.2% | –
9 | O=[N+]([O-])c1cc([N+](=O)[O-])c(N2CCCC2)cc1NN=C(c1ccc(O)cc1)c1ccc(O)cc1 | 95.8% | 140% | 93.6% | -22.2% (active) | 77.3% | 79.6% | 61.9% | – | 7.88% (active) | 46.9% | 78.2 | 71.8% | 37.3% | 68.5% | – | 18.8% | 63.1% | 41.6% | 97.1% | –
10 | Nc1ccccc1-c1ccn[nH]1 | 101% | – | 101% | 111% | 88.8% | 101% | 97.9% | 103% | 94.2% | 85.2% | 106 | 61.9% | 97.4% | 96.7% | 79.1% | 96.6% | 48.4% | 68.6% | 110% | 78.5%
11 | CCCCCCCCN(CCO)CCCCCCCC | 112% | – | 117% | 93.2% | 107% | – | 94.4% | 94.3% | 101% | – | 103 | 96.5% | 113% | 102% | 99.3% | 98.5% | 109% | 102% | 101% | 104%
12 | Cc1[nH]cnc1/C=C1\SC(N2CCCCC2)=NC1=O | 125% | – | 96.8% | 96.3% | 114% | 130% | 100% | 105% | 103% | 107% | 108 | 111% | 102% | 108% | 106% | 103% | 100% | 97.7% | 119% | 96.8%
13 | CCSCC1CC(O)(c2ccccc2)C(c2ccccc2)C(c2ccc(Cl)cc2)O1 (stereo unspecified) | 18.2% | -34.7% (active) | -26% (active) | -30.9% (active) | 17.3% | -54.1% (active) | -16.4% (active) | -11.5% (active) | 14.3% | 7.75% (active) | 13.5 | 59.4% | 28.5% | 5.12% (active) | 4.66% (active) | -94.8% (active) | 0.0955% (active) | -85.2% (active) | -18.7% (active) | –
14 | O=C(O)CNC(=O)C1(N2C(=O)c3ccccc3C2=O)CCCC1 | 124% | – | 101% | 95.7% | 116% | 102% | 118% | 109% | 105% | 106% | 105 | 88.2% | 99% | 107% | 104% | 100% | 94.5% | 97.2% | 104% | 96.2%
15 | Cc1nn(-c2ccccc2)cc1/C=C1\SC(N2CCCCC2)=NC1=O | 91.4% | – | 76.4% | 86% | 91.3% | 128% | 60.9% | 99.3% | 92.6% | 22% | 55.4 | 102% | 82.5% | 79.4% | 71% | 68.8% | 78.4% | 68.1% | 108% | 32.1%
16 | O=C1OC2(c3ccccc31)c1ccccc1-c1ccccc12 | 114% | – | 68.3% | 96.8% | 86.8% | 75.4% | 99.2% | 88.7% | 50.7% | 71.4% | 74.6 | 61.2% | 83% | 63.6% | 74.4% | 78.9% | 57.4% | 77.6% | 74.5% | 36.5%
